# The supplement of paper PMC8007513
# Where a name gives a salt, the structure may show the parent alone. ± gives the standard error. Hit rate of the full screen: of about 1,300 compounds, about 130 (10%) showed an effect of 50% or more. The sample holds strong results, similar compounds and a random draw of the others, so the mix is not that of the screen.
# Test system: Trichoderma virens ATCC 9645
# Assay: growth yield (OD600) with compound + IPBC relative to untreated control; higher = less growth inhibition
# Conditions: compound concentration: 100 uM, IPBC concentration: 200 ng/ml
# Outline: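 For each 96-well plate, 100 μl aliquots were prepared with Trichoderma virens ATCC 9645 spores suspended at 15,000 spores ml^−1 in potato dextrose broth. The spores had been harvested from potato dextrose agar plates after 7 days. Library compounds were present at 100 μM final, some wells also receiving a biocide at 200 ng ml^−1, and plates were grown at 30 °C with OD600 read on a BioTek EL800 at 40 h and 72 h. Reported growth, relative to the control lacking both agents, is the mean of duplicate screens.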
Compound,growth yield (40 h),growth yield (72 h)
CC(C)(C)CC(C)(C)c1ccc(OCCOCC[N+](C)(C)Cc2ccccc2)cc1 [Benzethonium chloride] + CCCCNC(=O)OCC#CI [3-iodo-2-propynyl butylcarbamate (IPBC)],3.18 ± 0.32%,2.52 ± 0.42%
C#CCN[C@@H]1CCc2ccccc21 [Rasagiline] + CCCCNC(=O)OCC#CI [3-iodo-2-propynyl butylcarbamate (IPBC)],84.5 ± 1.3%,85.6 ± 1.1%
CNCC[C@@H](Oc1ccccc1C)c1ccccc1 [Tomoxetine hydrochloride] + CCCCNC(=O)OCC#CI [3-iodo-2-propynyl butylcarbamate (IPBC)],78.31 ± 0.48%,87.89 ± 0.84%
CCOC(=O)c1ccc(C#Cc2ccc3c(c2)C(C)(C)CCS3)nc1 [Tazarotene] + CCCCNC(=O)OCC#CI [3-iodo-2-propynyl butylcarbamate (IPBC)],81.2 ± 2.7%,91.6 ± 1.4%
CC(NCCc1ccc(O)cc1)C(O)c1ccc(O)cc1 (stereo not given) [Ritodrine hydrochloride] + CCCCNC(=O)OCC#CI [3-iodo-2-propynyl butylcarbamate (IPBC)],83.07 ± 0.16%,92.4 ± 0.32%
CCCCCCCCNC(C)C(O)c1ccc(SC(C)C)cc1 (stereo not given) [Suloctidil] + CCCCNC(=O)OCC#CI [3-iodo-2-propynyl butylcarbamate (IPBC)],5.08 ± 0.32%,33.1 ± 2.5%
"CC(C)(S)C(N)C(=O)O (racemic) [D,L-Penicillamine] + CCCCNC(=O)OCC#CI [3-iodo-2-propynyl butylcarbamate (IPBC)]",94.8 ± 8.4%,94.2 ± 5.5%
O=C(CCCN1CCC(O)(c2ccc(Br)cc2)CC1)c1ccc(F)cc1 [Bromperidol] + CCCCNC(=O)OCC#CI [3-iodo-2-propynyl butylcarbamate (IPBC)],64.3 ± 2.1%,87.3 ± 1.5%
O=C(O)c1cn(C2CC2)c2cc(N3CCNCC3)c(F)cc2c1=O [Ciprofloxacin hydrochloride monohydrate] + CCCCNC(=O)OCC#CI [3-iodo-2-propynyl butylcarbamate (IPBC)],86.2 ± 8.7%,91.5 ± 6.3%
CCCCNc1ccc(C(=O)OCCN(C)C)cc1 + CCCCNC(=O)OCC#CI [3-iodo-2-propynyl butylcarbamate (IPBC)],81.5 ± 1.4%,88.2 ± 0.32%
OCCN1C[C@H](O)[C@@H](O)[C@H](O)[C@H]1CO [Miglitol] + CCCCNC(=O)OCC#CI [3-iodo-2-propynyl butylcarbamate (IPBC)],90.1 ± 9.1%,93 ± 4.5%
CCC(=O)O[C@]1(C(=O)SCF)[C@H](C)C[C@H]2[C@@H]3C[C@H](F)C4=CC(=O)C=C[C@]4(C)[C@@]3(F)[C@@H](O)C[C@@]21C [Fluticasone propionate] + CCCCNC(=O)OCC#CI [3-iodo-2-propynyl butylcarbamate (IPBC)],101 ± 0.64%,99.63 ± 0.42%
O=C(CCCN1CCC2(CC1)C(=O)NCN2c1ccccc1)c1ccc(F)cc1 [Spiperone] + CCCCNC(=O)OCC#CI [3-iodo-2-propynyl butylcarbamate (IPBC)],77.8 ± 2.9%,90.4 ± 0.21%
C[N+](C)(CCOc1ccccc1)Cc1ccccc1.O=C([O-])c1cc2ccccc2cc1O [Bephenium hydroxynaphthoate] + CCCCNC(=O)OCC#CI [3-iodo-2-propynyl butylcarbamate (IPBC)],63.5%,85.3 ± 2.4%
CCOc1nc2cccc(C(=O)OCc3oc(=O)oc3C)c2n1Cc1ccc(-c2ccccc2-c2noc(=O)[nH]2)cc1 [Azilsartan kamedoxomil] + CCCCNC(=O)OCC#CI [3-iodo-2-propynyl butylcarbamate (IPBC)],110 ± 5.1%,105 ± 2.7%
O=C(CCCN1CCC(O)(c2ccc(Cl)cc2)CC1)c1ccc(F)cc1 [Haloperidol] + CCCCNC(=O)OCC#CI [3-iodo-2-propynyl butylcarbamate (IPBC)],10.2 ± 1.9%,60.4 ± 4.4%
CCC(=O)O[C@@H](O[P@](=O)(CCCCc1ccccc1)CC(=O)N1C[C@H](C2CCCCC2)C[C@H]1C(=O)O)C(C)C [Fosinopril] + CCCCNC(=O)OCC#CI [3-iodo-2-propynyl butylcarbamate (IPBC)],86.9 ± 9.1%,94.8 ± 7.3%
CCCCNc1ccc(C(=O)OCCOCCOCCOCCOCCOCCOCCOCCOCCOC)cc1 [Benzonatate] + CCCCNC(=O)OCC#CI [3-iodo-2-propynyl butylcarbamate (IPBC)],77.4 ± 1.1%,83.27 ± 0.42%
Cc1cc(CC(=O)O)n(C)c1C(=O)c1ccc(Cl)cc1 [Zomepirac sodium salt] + CCCCNC(=O)OCC#CI [3-iodo-2-propynyl butylcarbamate (IPBC)],89.59 ± 0.64%,92.4 ± 2.2%
CC(CCc1ccccc1)NC(C)C(O)c1ccc(O)cc1 (stereo not given) [Nylidrin] + CCCCNC(=O)OCC#CI [3-iodo-2-propynyl butylcarbamate (IPBC)],95.3 ± 2.9%,96.59 ± 0.1%
Cc1cc(C(C)(C)CC(C)(C)C)ccc1OCCOCC[N+](C)(C)Cc1ccccc1 [Methyl benzethonium chloride] + CCCCNC(=O)OCC#CI [3-iodo-2-propynyl butylcarbamate (IPBC)],2.86 ± 0.64%,2.62 ± 0.1%
COC1=CC(=O)C[C@@H](C)[C@]12Oc1c(Cl)c(OC)cc(OC)c1C2=O [Griseofulvin] + CCCCNC(=O)OCC#CI [3-iodo-2-propynyl butylcarbamate (IPBC)],48.8 ± 3.6%,85.2 ± 1.1%
CCCCNc1c(C(=O)OCC)c(C)nc2c1cnn2CC [Tracazolate hydrochloride] + CCCCNC(=O)OCC#CI [3-iodo-2-propynyl butylcarbamate (IPBC)],21.9%,53.7 ± 0.21%
CSc1nc2cc(Cl)c(Oc3cccc(Cl)c3Cl)cc2[nH]1 [Triclabendazole] + CCCCNC(=O)OCC#CI [3-iodo-2-propynyl butylcarbamate (IPBC)],66.7 ± 3.2%,120 ± 6.5%
CN1CCN(C2=Nc3cc(Cl)ccc3Nc3ccccc32)CC1 [Clozapine] + CCCCNC(=O)OCC#CI [3-iodo-2-propynyl butylcarbamate (IPBC)],65.6 ± 2.7%,93.8 ± 2.7%
